Values joined by “and” are separate entries in the source; they are usually repeats but may differ in a detail not shown here. Identical values can stand only once. Where a structure was tested more than once in an assay, its records may differ in their call. Active and inactive are the calls of the source. The calls were made as follows: active = hit-call score of the fitted dose curve at least 0.9, where 1 is the maximum; inactive = score below 0.9.
Read-out: Interleukin-8 (IL8), CXCL8 (gene 3576)
Assay: BSK_SAg_IL8: BioMAP Diversity Plus: SAg Assay for Interleukin-8 (IL8) Biomarker Activity (AID 2283094)
Details: primary human HUVEC with PBMC; actives raise or lower the signal
Protocol: BSK_SAg is a cell-based, multiplexed-readout assay that uses umbilical vein endothelium and peripheral blood mononuclear cells, a human vascular primary cell co-culture, with measurements taken at 24 hours after chemical dosing in a 96-well plate.BSK_SAg_IL8 is an assay component measured in the BSK_SAg assay. It measures IL-8 antibody related to regulation of gene expression using ELISA technology.Data from the assay component BSK_SAg_IL8 was analyzed into 1 assay endpoint. This assay endpoint, BSK_SAg_IL8, was analyzed with bidirectional fitting relative to DMSO as the negative control and baseline of activity. Using a type of binding reporter, gain or loss-of-signal activity can be used to understand changes in the signaling as they relate to the gene CXCL8. Furthermore, this assay endpoint can be referred to as a primary readout, because this assay has produced multiple assay endpoints where this one serves a signaling function. To generalize the intended target to other relatable targets, this assay endpoint is annotated to the cytokine intended target family, where the subfamily is interleukins.
The levels of cell surface (or secreted, indicated by the prefix "s") biomarker endpoints were measured by ELISA. Overt cytotoxicity to cells in confluent adherent cultures (all systems other than the BT system) was assessed by measuring total protein levels using sulforhodamine B (SRB) staining in parallel cultures at the time of biomarker measurements, indicated as SRB endpoints. For proliferation assays for adherent cell types, individual cell types are cultured at sub-confluence and relative cell numbers quantified by SRB staining at time points optimized for each system (48 h: 3C and CASM3C systems; 72 h: BT and HDF3CGF systems; 96 h: SAg system). SRB was performed by staining cells with 0.1% SRB after fixation with 10% TCA and reading wells at 560 nm.Viability and proliferation of PBMC (T cells) was quantified by Alamar Blue reduction for the SAg and BT systems. For PBMC viability (referred to as PBMC Cytotoxicity within the assay endpoint names), cells were plated (75,000/well in a 96-well plate) and then chemical samples added for 1 h before addition of activators, SEB and TSST-1 (20 ng/mL final concentration each). Cells were incubated for 90 h. Then, Alamar Blue (20 uL/well) (Invitrogen, Cat DAL1100) was added for 6 h, and the plates were read with a fluorescence microplate reader at 546/580 nm (excitation/emission). For PBMC proliferation, cells were plated and activated as above but incubated for only 16 h prior to addition of Alamar Blue. Plates were read after 6 h.

SMILES	outcome	AC50
FC(F)(F)C(F)(F)C(F)(F)C(F)(F)C(F)(F)C(F)(F)C(F)(F)Br	inactive	
CCCCC(CC)COP(=O)(O)OCC(CC)CCCC (stereo not given)	inactive	
C=C(C)C(=O)OCC(F)(F)C(F)(F)C(F)(F)F	inactive	
C=C(C)C(=O)OCC(F)(F)C(F)(F)C(F)(F)C(F)(F)C(F)(F)C(F)(F)C(F)(F)F	inactive	
O=C(Cl)C(F)(F)C(F)(F)C(F)(F)C(F)(F)C(F)(F)C(F)(F)C(F)(F)C(F)(F)F	inactive	42.7 µM (active)
O=S(=O)(OCC(F)F)C(F)(F)F	inactive	
CCCCNc1ccccc1	inactive	
OCC(F)(F)C(F)(F)C(F)(F)F	inactive	
FC(F)(F)C(F)(F)C(F)(F)C(F)(F)C(F)(F)C(F)(F)C(F)(F)C(F)(F)CCS	inactive	
NC(=O)C(F)(F)C(F)(F)C(F)(F)C(F)(F)F	inactive	
FC(F)(F)C(F)(F)C(F)(F)C(F)(F)C(F)(F)C(F)(F)C(F)(F)I	inactive	
O=C(O)C(F)(F)C(F)(F)C(F)(F)C(F)(F)C(F)(F)C(F)(F)C(F)(F)C(F)(F)C(F)(F)C(F)F		41.6 µM (active) and 47.9 µM (active)
O=C(O)C(F)(OC(F)(F)C(F)(OC(F)(F)C(F)(OC(F)(F)C(F)(F)C(F)(F)F)C(F)(F)F)C(F)(F)F)C(F)(F)F (stereo not given)	inactive	
O=C(CC(=O)C(F)(F)C(F)(F)F)C(F)(F)F	inactive	
C=CC(=O)OCC(F)(F)C(F)(F)C(F)(F)C(F)(F)C(F)(F)C(F)(F)C(F)(F)F	inactive	
C#C[C@]1(O)CC[C@H]2[C@@H]3CCc4cc(OC)ccc4[C@H]3CC[C@@]21C	inactive	
O=P(O)(O)OCCC(F)(F)C(F)(F)C(F)(F)C(F)(F)C(F)(F)C(F)(F)F	inactive	
O=C(O)C(F)(F)C(F)(F)C(F)(F)C(F)(F)C(F)(F)C(F)(F)C(F)(F)C(F)(F)C(F)(F)C(F)(F)C(F)(F)C(F)(F)F	inactive	
C=CC(F)(F)C(F)(F)C(F)(F)C(F)(F)C(F)(F)C(F)(F)C(F)(F)C(F)(F)F	inactive	

SMILES	outcome	AC50
CCCCCCOC(=O)c1ccccc1O	inactive	38.2 µM (active)
Oc1ccc(Nc2ccccc2)cc1	inactive	
O=C(O)C(F)(F)C(F)(F)C(F)F	inactive	
CCCCCCCCC(F)(F)C(F)(F)C(F)(F)C(F)(F)C(F)(F)C(F)(F)F	inactive	
COC(=O)CCC(F)(F)C(F)(F)C(F)(F)C(F)(F)F	inactive	
CC(CCl)OP(=O)(OC(C)CCl)OC(C)CCl (stereo not given)	inactive	
CCc1ccc(C(c2ccc(CC)cc2)C(Cl)Cl)cc1	inactive	
FC(F)(F)C(F)(F)C(F)(F)C(F)(F)C(F)(F)C(F)(F)CC1CO1 (stereo not given)	inactive	
O=C(O)C(F)(F)C(F)(F)C(F)(F)C(F)(F)F	inactive	
FC(F)(F)C(F)(F)C(F)(F)N(C(F)(F)C(F)(F)C(F)(F)F)C(F)(F)C(F)(F)C(F)(F)F	inactive	
N=C(N)C(F)(F)C(F)(F)C(F)(F)C(F)(F)C(F)(F)C(F)(F)C(F)(F)F	inactive	55.1 µM (active)
FC(F)(F)C(F)(F)C(F)(F)C(F)(F)C(F)(F)CCI	inactive	
O=C(O)C(F)(OC(F)(F)C(F)(OC(F)(F)C(F)(F)C(F)(F)F)C(F)(F)F)C(F)(F)F (stereo not given)	inactive	
CS(C)(=O)=O	inactive	
FC(F)(F)C(F)(F)C(F)(F)C(F)(F)C(F)(F)C(F)(F)CCS	inactive	
OCC(F)(F)C(F)(F)C(F)(F)C(F)(F)C(F)(F)C(F)(F)F	inactive	
Cc1ccc(S(=O)(=O)OCC(F)(F)C(F)(F)C(F)(F)C(F)(F)C(F)(F)C(F)F)cc1	inactive	
O=C(O)C(F)(F)C(F)(F)C(F)(F)C(F)(F)C(F)(F)C(F)(F)C(F)(F)C(F)(F)Cl		48.8 µM (active) and 50.1 µM (active)
